# From the supplement of paper PMC8728848
# The sample as a whole holds a higher share of the strongest signals than the screen did.
# B1: SP16665A-bot-344-23-344 (Bacteroides ovatus) (protein)
# chain: SDNEFPDFDYQTVYFANQYGLRTIELGESEFVDNTLDNQHKMVIKAAWGGGYTNRNNVVINFKVDESLCDNLYFKDTDQPLVPMPASYYTLASDRIAIPKGQIMAGVEVQLTDDFFADEKSISENYVIPLLMTNVQGADSILQGKPVVENPVLTNAGDWSILPQNFVLYAVKYVNPWHGEYLRRGIDHATVAGTSKDIIRHEQFVENDEVVNISTKSMKDNLLTLKTKDESGKDISYTVRLSFAEDGSCTVHSGSQNVVVSGSGKFVSKGEKNSLGGKDRNAIYLDYTVNLTDNNIQLATKDTLVLRTRNVYGGKSLEVVRK
# How the values were obtained:
# Assay in all cases: glycan array binding signal (z-score within array); higher = stronger binding
# Settings in all cases: glycan notation: IUPAC condensed, linker removed
# [1] = target: Fuc(a1-2)Gal(b1-3)GalNAc(a1-3)[Fuc(a1-2)]Gal(b1-4)GlcNAc
# Outline: (§1)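 The binding signal is a Z-score computed within each array. Data were drawn from 3228 arrays in the Consortium for Functional Glycomics database, restricted to those with a known protein sequence. Scores were averaged over arrays of the same protein sequence at different concentrations or buffers, and over linkers, and negative values can be taken as non-binding.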
# [2] = target: Fuc(a1-2)Gal(b1-3)GlcNAc(b1-2)Man(a1-3)[Fuc(a1-2)Gal(b1-3)GlcNAc(b1-2)Man(a1-6)]Man(b1-4)GlcNAc(b1-4)[Fuc(a1-6)]GlcNAc
# Outline: as §1
# [3] = target: Fuc(a1-2)Gal(b1-3)GlcNAc(b1-3)Gal(b1-4)Glc
# Outline: as §1
# [4] = target: Fuc(a1-2)Gal(b1-3)GlcNAc(b1-3)[Gal(b1-4)GlcNAc(b1-6)]Gal(b1-4)Glc
# Outline: as §1
# [5] = target: Fuc(a1-2)Gal3S(b1-4)GlcNAc
# Outline: as §1
# [6] = target: Fuc(a1-2)[Gal(a1-3)]Gal(b1-3)GlcNAc(b1-2)Man(a1-3)[Fuc(a1-2)[Gal(a1-3)]Gal(b1-3)GlcNAc(b1-2)Man(a1-6)]Man(b1-4)GlcNAc(b1-4)[Fuc(a1-6)]GlcNAc
# Outline: as §1
# [7] = target: Fuc(a1-2)[Gal(a1-3)]Gal(b1-4)GlcNAc(b1-3)[Fuc(a1-2)[Gal(a1-3)]Gal(b1-4)GlcNAc(b1-6)]GalNAc
# Outline: as §1
# [8] = target: Fuc(a1-2)[Gal(a1-3)]Gal(b1-4)[Fuc(a1-3)]GlcNAc(b1-3)GalNAc
# Outline: as §1
# [9] = target: Fuc(a1-2)[GalNAc(a1-3)]Gal
# Outline: as §1
# [10] = target: Fuc(a1-2)[GalNAc(b1-3)]Gal
# Outline: as §1
# [11] = target: Fuc(a1-3)[Gal(b1-4)]GlcNAc(b1-2)Man
# Outline: as §1
# [12] = target: Fuc(a1-3)[Gal(b1-4)]GlcNAc(b1-3)Gal(b1-4)[Fuc(a1-3)]GlcNAc
# Outline: as §1
# [13] = target: Fuc(a1-3)[Gal(b1-4)]GlcNAc(b1-3)Gal(b1-4)[Fuc(a1-3)]GlcNAc(b1-3)Gal(b1-4)[Fuc(a1-3)]GlcNAc
# Outline: as §1
# [14] = target: Fuc(a1-3)[Gal(b1-4)]GlcNAc(b1-3)GalNAc
# Outline: as §1
# Fuc(a1-4)GlcNAc = target: Fuc(a1-4)GlcNAc
# Outline: as §1
# Gal(a1-3)Gal(b1-3)GlcNAc = target: Gal(a1-3)Gal(b1-3)GlcNAc
# Outline: as §1
# [15] = target: Gal(a1-3)Gal(b1-4)GlcNAc(b1-2)Man(a1-3)[Gal(a1-3)Gal(b1-4)GlcNAc(b1-2)Man(a1-6)]Man(b1-4)GlcNAc(b1-4)GlcNAc
# Outline: as §1
# [16] = target: Gal(a1-3)[Gal(a1-4)]Gal(b1-4)GlcNAc
# Outline: as §1
# [17] = target: Gal(b1-3)GalNAc(b1-4)[Neu5Ac(a2-3)]Gal(b1-4)Glc
# Outline: as §1
# Gal(b1-3)GlcNAc(b1-2)Man = target: Gal(b1-3)GlcNAc(b1-2)Man
# Outline: as §1
# [18] = target: Gal(b1-3)GlcNAc(b1-2)Man(a1-3)[GlcNAc(b1-4)][Gal(b1-3)GlcNAc(b1-2)Man(a1-6)]Man(b1-4)GlcNAc(b1-4)GlcNAc
# Outline: as §1
# [19] = target: Gal(b1-3)GlcNAc(b1-3)Gal(b1-3)GlcNAc
# Outline: as §1
# Gal(b1-4)Glc = target: Gal(b1-4)Glc
# Outline: as §1
# Gal(b1-4)GlcNAc(b1-2)Man = target: Gal(b1-4)GlcNAc(b1-2)Man
# Outline: as §1
# [20] = target: Gal(b1-4)GlcNAc(b1-2)[Gal(b1-4)GlcNAc(b1-4)]Man(a1-3)[Gal(b1-4)GlcNAc(b1-2)Man(a1-6)]Man(b1-4)GlcNAc(b1-4)GlcNAc
# Outline: as §1
# [21] = target: Gal(b1-4)GlcNAc(b1-3)Gal(b1-4)GlcNAc
# Outline: as §1
# [22] = target: Gal(b1-4)GlcNAc(b1-3)Gal(b1-4)GlcNAc(b1-3)Gal(b1-4)GlcNAc(b1-2)Man(a1-3)[Gal(b1-4)GlcNAc(b1-3)Gal(b1-4)GlcNAc(b1-3)Gal(b1-4)GlcNAc(b1-2)Man(a1-6)]Man(b1-4)GlcNAc(b1-4)[Fuc(a1-6)]GlcNAc
# Outline: as §1
# [23] = target: Gal(b1-4)GlcNAc(b1-3)Gal(b1-4)GlcNAc(b1-3)[Gal(b1-4)GlcNAc(b1-3)Gal(b1-4)GlcNAc(b1-6)]GalNAc
# Outline: as §1
# [24] = target: Gal3S(b1-4)[Fuc(a1-3)]GlcNAc
# Outline: as §1
# GalNAc(a1-3)GalNAc = target: GalNAc(a1-3)GalNAc
# Outline: as §1
binder,measurement,setting,value
B1,glycan array binding signal (z-score),[1],-0.235
same,glycan array binding signal (z-score),[2],0.285
same,glycan array binding signal (z-score),[3],-0.208
same,glycan array binding signal (z-score),[4],-0.461
same,glycan array binding signal (z-score),[5],0.29
same,glycan array binding signal (z-score),[6],-0.333
same,glycan array binding signal (z-score),[7],8.34
same,glycan array binding signal (z-score),[8],-0.571
same,glycan array binding signal (z-score),[9],-0.372
same,glycan array binding signal (z-score),[10],-0.266
same,glycan array binding signal (z-score),[11],0.187
same,glycan array binding signal (z-score),[12],-0.237
same,glycan array binding signal (z-score),[13],0
same,glycan array binding signal (z-score),[14],-0.329
same,glycan array binding signal (z-score),Fuc(a1-4)GlcNAc,19.1
same,glycan array binding signal (z-score),Gal(a1-3)Gal(b1-3)GlcNAc,0.959
same,glycan array binding signal (z-score),[15],0.709
same,glycan array binding signal (z-score),[16],1.28
same,glycan array binding signal (z-score),[17],-0.5
same,glycan array binding signal (z-score),Gal(b1-3)GlcNAc(b1-2)Man,2.76
same,glycan array binding signal (z-score),[18],-0.153
same,glycan array binding signal (z-score),[19],0.024
same,glycan array binding signal (z-score),Gal(b1-4)Glc,-0.451
same,glycan array binding signal (z-score),Gal(b1-4)GlcNAc(b1-2)Man,1.02
same,glycan array binding signal (z-score),[20],-0.051
same,glycan array binding signal (z-score),[21],-0.125
same,glycan array binding signal (z-score),[22],2.77
same,glycan array binding signal (z-score),[23],0.116
same,glycan array binding signal (z-score),[24],-0.285
same,glycan array binding signal (z-score),GalNAc(a1-3)GalNAc,1.35
